This is a sample that favours compounds with a hit; in the whole collection about 3% have one here.
A1 inh: inhibitors of the anti-apoptotic protein A1, read as caspase activation | MEF A1-2A-BIM cells, Caspase-Glo 3/7 luminescence, 3 h; percent of clofoctol response, vehicle zero | caspase activation, % (concentration not given with the values) | 0.066% of 330,000 active;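 active = over half of replicate activation scores above 10%, or exactly half above 10 with the replicate mean above 10; inconclusive = replicate mean below 10 yet half the replicates above 10; inactive = over half of replicates below 10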
CHT block: inhibits the human high affinity choline transporter; B-score at 10 µM; CHT-expressing cells, membrane potential dye, choline response; active compounds read low; Q9GZV3; AID 488975; 0.86% of 310,000 active;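 active = B-score over 3 SD under the library average, and starting fluorescence ratio not unusually high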;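 also: choline stimulus applied at its EC90 after an EC20 pre-addition; B-score computed on integrated fluorescence ratio after choline addition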
Target sequence (Q9GZV3 whole entry, looked up): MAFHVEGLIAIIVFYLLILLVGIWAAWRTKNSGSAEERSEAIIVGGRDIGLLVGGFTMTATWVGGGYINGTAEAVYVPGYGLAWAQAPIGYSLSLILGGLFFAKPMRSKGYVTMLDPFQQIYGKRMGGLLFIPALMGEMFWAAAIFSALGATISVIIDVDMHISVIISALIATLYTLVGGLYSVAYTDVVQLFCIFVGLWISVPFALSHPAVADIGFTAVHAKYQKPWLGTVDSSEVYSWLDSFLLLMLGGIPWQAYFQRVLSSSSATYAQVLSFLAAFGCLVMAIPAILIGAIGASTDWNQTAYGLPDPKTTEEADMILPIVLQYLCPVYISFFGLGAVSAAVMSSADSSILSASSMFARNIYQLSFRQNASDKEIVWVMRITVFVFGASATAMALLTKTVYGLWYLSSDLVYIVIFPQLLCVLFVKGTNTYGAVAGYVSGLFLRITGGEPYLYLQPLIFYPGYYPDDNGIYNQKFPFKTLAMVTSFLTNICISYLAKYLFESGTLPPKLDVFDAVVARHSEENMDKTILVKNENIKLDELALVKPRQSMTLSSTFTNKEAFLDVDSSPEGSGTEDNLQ
NALP3 yeast inh: blocks the NALP3 inflammasome reconstituted in yeast; Yeast reconstituted NLRP3/ASC/caspase-1, beta-gal luminescence, 24 h; 0.39% of 330,000 active; inhibition, % at 10 µM;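 active = inhibition of 50% or more; inactive = inhibition below 50%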
Mot1-301 SUMO: inhibitors of SUMOylation pathway: yeast Mot1-301 growth rescue | S. cerevisiae Mot1-301 growth rescue, ATP luminescence, 38.5C; percent above DMSO median, 100 means doubled | growth rescue, % at 18.8 µM | 1% of 320,000 active | AID 2716;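 active = every valid replicate shows activation above 250% relative to neutral control wells; inactive = the rest, any valid replicate at or below 250%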
NALP1 yeast inh: NALP1 inhibition | 0.61% of 280,000 active | inhibition, % at 10 µM | S. cerevisiae NALP1/ASC/caspase-1 growth, X-gal OD620, 72 h; in the data active = inhibition mostly above about 24%, no sharp cut-off; inactive = mostly below about 32%
CHT PAM: allosterically activates the human high affinity choline transporter; B-score at 10 µM; AID 488977; CHT-expressing cells, membrane potential dye, choline EC20; active compounds read high; LV-AA mutant CHT in HEK293 cells; 0.49% of 310,000 active;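 active = initial fluorescence not abnormally high and integrated response B-score, plate-corrected, over 3 SD above library mean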
Each line names hits and unclear results; the compound was inactive in the other large screens; ! = repeats disagree.

COc1ccc(N(CC(=O)NCCSc2ccccn2)S(=O)(=O)c2ccccc2)c(OC)c1	none
Cc1nc2ccc(S(=O)(=O)NC(C(=O)NCc3ccco3)C(C)C)cc2s1 (centres undefined)	Mot1-301 SUMO 357
CC(=O)c1cccc(Nc2nc3ccccc3n3cnnc23)c1	none
CC(C)N1CCN(Cc2cc(F)ccc2-n2cccn2)CC1CCO (centres undefined)	none
COc1ccc(N2C(=O)CC(Nc3ccc(C)cc3)C2=O)cc1 (centres undefined)	none (no result: Mot1-301 SUMO)
O=C(CCc1c[nH]c2ccccc12)N1CCN(S(=O)(=O)c2ccc(F)cc2)CC1	none (no result: A1 inh, CHT block, Mot1-301 SUMO, NALP1 yeast inh, CHT PAM)
CN1CCC(OC(c2ccccc2)c2ccccc2)CC1	Mot1-301 SUMO 321!
O=C(CC1SC(=NCc2ccccc2)NC1=O)Nc1ccccc1 (centres undefined)	Mot1-301 SUMO active
Cc1ccc(S(=O)(=O)NCC2CCC(C(=O)NCc3ccc4c(c3)OCO4)CC2)cc1 (centres undefined)	NALP1 yeast inh 41
CCOc1ccc(C(=O)CCC(=O)NCC(=O)Nc2c(C)cccc2C)cc1	none (no result: CHT block, NALP1 yeast inh, CHT PAM)
Cc1cc(C)nc(NC(=O)c2ccc(OC(C)C)cc2)n1	Mot1-301 SUMO 284
Cc1nc(-c2cccc(NC(=O)c3ccc(-n4cccn4)cc3)c2)cs1	none (no result: CHT block, NALP1 yeast inh, CHT PAM)
COc1ccc(CNC(=O)Cn2c(=O)n(CCC(=O)N3CCCCC3)c(=O)c3sccc32)cc1	none
COc1ccc(CNC(=O)N2CCc3ccccc3C2)cc1	none
CCOc1ccc(C(=O)Oc2cc(C)[nH]c(=O)c2[N+](=O)[O-])cc1OCC	none
O=C(NC(=S)NCc1cccnc1)c1cc2ccccc2o1	A1 inh inconclusive
OCCC1CN(Cc2cccn2-c2nccs2)CCN1C1CCCCC1 (centres undefined)	NALP1 yeast inh 25
COCCNC(=O)c1cc2nc3c(c(C(F)(F)F)n2n1)CCc1ccccc1-3	NALP1 yeast inh 30
COc1ccc(CCNC(=O)CSc2nc3[nH]ncc3c(=O)n2-c2ccccc2OC)cc1OC	NALP1 yeast inh 35
COc1ccc(NC(=S)N(CCC(C)C)C2CCN(C(C)C)CC2)cc1	none
Cc1ccc(C(=O)Nc2ccc3nc(C)sc3c2)s1	none
COc1ccc(-c2cc(-c3ccc(F)cc3)nc(N3CCN(C)CC3)n2)cc1	none (no result: NALP1 yeast inh)
CCOc1cccc(C(=O)Nc2ccccc2N2CCN(C(=O)C(C)C)CC2)c1	CHT block -5.7
NS(=O)(=O)c1ccc(NC(=S)NC(=O)c2ccco2)cc1	NALP1 yeast inh 41!
CC(C)Cc1nnc(NS(=O)(=O)Cc2ccccc2)s1	NALP1 yeast inh 44
CC1=NN(c2ccc(Cl)c(C(=O)O)c2)C(=O)/C1=C\c1ccc(-c2ccc(C(=O)O)cc2)o1	none (no result: A1 inh, CHT block, NALP3 yeast inh, Mot1-301 SUMO, CHT PAM)
NS(=O)(=O)c1ccc(NC(=S)NC2CC2)cc1	Mot1-301 SUMO 691
COc1ccccc1C(=O)Nc1ccc2c(c1)nc1n2CCN(C2CCCCC2)C1	none
NC(=O)Nn1c(CCC(=O)O)ccc1-c1ccc(F)cc1	Mot1-301 SUMO 349
CCS(=O)(=O)c1nc(S(=O)(=O)c2ccc(C)cc2)c(N2CCC3(CC2)OCCO3)s1	none
O=C(/C=C/c1ccc(Cl)cc1)c1ccc([N+](=O)[O-])o1	A1 inh 9.9 (no result: NALP1 yeast inh)
O=C(O)CCCn1cc(NC(=O)c2cc(F)c(F)cc2Cl)cn1	none
CCc1ccc(OCC(=O)OC2CCS(=O)(=O)C2)cc1 (centres undefined)	NALP1 yeast inh 25
CNC(=O)Nc1ccc2snnc2c1	NALP1 yeast inh 34
Cc1cccc(Nc2cc(C)c3c(O)cccc3n2)c1C	NALP1 yeast inh 60
COc1ccccc1NC(=O)COC(=O)Cc1cccs1	none
CSc1ccccc1NC(=O)CN(Cc1ccccc1)S(C)(=O)=O	Mot1-301 SUMO 287
O=C(NC1CC1)C1CCN(C2CCN(C(=O)/C=C/c3ccc(F)cc3)CC2)CC1	none
Cc1ccc(NC(=O)CSc2nc3ccccc3c(=O)n2CCCN2CCCCC2)cc1C	CHT PAM 7.3 (no result: Mot1-301 SUMO)
CCCCc1c(C)c(C#N)c2nc3ccccc3n2c1NCCN(C)C	NALP1 yeast inh 34 (no result: A1 inh, CHT block, Mot1-301 SUMO, CHT PAM)
COc1ccc2c(c1OC)C(=O)OC2C1c2c(cc3c(c2OC)OCO3)CCN1C (centres undefined)	Mot1-301 SUMO 484!
COc1ccc(S(=O)(=O)N2CCCC(N(C)CCc3ccccc3)C2)cc1OC (centres undefined)	none
CCOc1ccc(OCC(=O)N(CCC2=CCCCC2)c2c(N)n(Cc3ccccc3)c(=O)[nH]c2=O)cc1	A1 inh 60 (no result: Mot1-301 SUMO, NALP1 yeast inh)
COc1ccc(OCC(N)=O)cc1	NALP1 yeast inh 39
Cc1nn(C)c(C)c1NC(=O)CN1CCC(O)(c2ccc3c(c2)OCO3)CC1	NALP1 yeast inh 31
CCOc1ccc(OCC)c(S(=O)(=O)NCc2ccccc2)c1	none
N#CCCN(Cc1ccccc1)C(=O)c1nccnc1C(=O)O	none
CCc1ccc(NC(=O)COC(=O)CN2C(=O)COc3ccccc32)cc1	NALP1 yeast inh 41
CC(=O)c1c(C)[nH]c(C(=O)N2CCN(c3ncccn3)CC2)c1C	NALP1 yeast inh 38
COc1cccc(/C=C/C(=O)c2ccc(C)c([N+](=O)[O-])c2)c1	Mot1-301 SUMO 500
CC(=O)c1c(C)[nH]c(C(=O)N2CCCCCC2)c1C	none
CCc1cccc(NC(=O)c2cccc(S(=O)(=O)N3CCN(C)CC3)c2)c1	none
O=C(CCN1C(=O)/C(=C\c2ccccc2Cl)SC1=S)N1CCN(c2ccccc2)CC1	NALP1 yeast inh 29
NS(=O)(=O)c1ccc(CCNC(=O)c2cc(-c3ccc(Br)cc3)nc3ccccc23)cc1	none
CCOC(=O)c1cc(=O)c2c([N+](=O)[O-])ccc(OC)c2o1	none
C/C(=N/OCC(=O)Nc1ccc(C)cc1C)c1cccs1	none
COC(=O)c1ccn(CC(=O)NC2CCCCC2)n1	none
CC(=O)Nc1sc2c(c1-c1nc3ccccc3s1)CCN(C(C)C)C2	A1 inh inconclusive, NALP1 yeast inh 48
